Hits are enriched below; roughly 4% of the tested compounds scored in any of these assays.
Rv3671c protease – inhibitors of M. tuberculosis serine protease Rv3671c | 320,000 tested, 0.048% active | P9WHR9 | inhibition, % at 5.96 µM; in the data active = inhibition above about 38%;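 also: extracellular domain of Rv3671c used as enzyme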
FBA Mtb inh – inhibitors of M. tuberculosis fructose-bisphosphate aldolase | AID 588726 | inhibition, % at 1 µM | purified M. tuberculosis FBA, fluorescence read-out | 360,000 tested, 2.3% active | P9WQA3; in the data active = inhibition above about 27%
Mtb betalactam – beta-lactam sensitization of Mtb H37Rv | inhibition, % at 25 µM | AID 434955 | M. tuberculosis H37Rv growth with meropenem, percent inhibition | 330,000 tested, 0.27% active; call rule not given here;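 also: growth measured after seven days incubation then overnight dye step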
RecA intein inh – inhibitors of M. tuberculosis RecA intein splicing; P9WHJ3; cell-free RecA intein splicing, fluorescence; inhibition, % (no concentration beside the values); 290,000 tested, 0.75% active; AID 2221; in the data active = inhibition above about 30%; inconclusive = no clear call, values can overlap the other calls
Target sequence (P9WHJ3 whole entry, looked up): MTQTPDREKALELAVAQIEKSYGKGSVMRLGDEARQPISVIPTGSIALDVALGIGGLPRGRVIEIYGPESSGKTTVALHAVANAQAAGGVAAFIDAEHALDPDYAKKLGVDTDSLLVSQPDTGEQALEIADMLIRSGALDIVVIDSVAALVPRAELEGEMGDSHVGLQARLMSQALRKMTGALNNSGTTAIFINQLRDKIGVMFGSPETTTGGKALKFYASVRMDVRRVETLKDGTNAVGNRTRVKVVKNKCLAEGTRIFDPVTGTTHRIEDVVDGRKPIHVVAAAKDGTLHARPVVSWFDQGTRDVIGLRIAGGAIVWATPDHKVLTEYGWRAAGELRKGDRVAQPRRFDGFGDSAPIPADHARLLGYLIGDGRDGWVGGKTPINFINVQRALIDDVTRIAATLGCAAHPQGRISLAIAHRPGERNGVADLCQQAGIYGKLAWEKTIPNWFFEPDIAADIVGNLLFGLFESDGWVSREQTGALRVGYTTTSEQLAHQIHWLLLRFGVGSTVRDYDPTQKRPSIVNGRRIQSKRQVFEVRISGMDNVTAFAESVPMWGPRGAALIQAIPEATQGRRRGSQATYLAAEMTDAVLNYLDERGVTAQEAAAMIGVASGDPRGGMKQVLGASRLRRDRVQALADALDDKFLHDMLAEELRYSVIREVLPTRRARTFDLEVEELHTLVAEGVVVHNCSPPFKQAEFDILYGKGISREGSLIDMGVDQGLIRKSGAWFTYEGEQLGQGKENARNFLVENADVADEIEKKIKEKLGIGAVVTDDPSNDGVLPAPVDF
Mtb UGM inh – Mtb UDP-galactopyranose mutase inhibition; P9WIQ1; purified UGM, fluorescence polarization probe displacement; inhibition, % at 10 µM; 320,000 tested, 0.06% active; in the data active = inhibition above about 10%, passing the limit was not always enough; inconclusive = no clear call, values can overlap the other calls
GDH-TPI counter – inhibits GDH-TPI coupling enzymes, artifact for Mtb FBA screen; GDH-TPI coupled enzyme counterscreen, NADH absorbance; inhibition, % at 4.8 µM; 360,000 tested, 1.2% active; AID 588335; in the data active = inhibition above about 30%
Hits are given with their value; n = inactive; u = inconclusive; x = no result given; + = active, no number.

SMILES | Rv3671c protease | FBA Mtb inh | Mtb betalactam | RecA intein inh | Mtb UGM inh | GDH-TPI counter
Cc1ccc(S(=O)(=O)N(C)c2ccccc2C(=O)Nc2c(F)cccc2F)cc1 | n | n | n | n | n | n
CC1(Cc2cc(Cl)ccc2C(F)(F)F)C(=O)Nc2c(Cl)cccc21 (stereo unspecified) | x | n | x | x | x | n
CCNc1nc(C)cc(COC)c1C#N | n | 127 | n | n | n | n
COC(=O)c1ccc(S(=O)(=O)c2ccc(Cl)cc2)c(N)c1 | n | 115 | n | n | n | n
Cn1c2ccccc2c2ncn(Cc3ccco3)c(=O)c21 | n | n | n | n | n | n
COc1ccc(C(=O)CC(C(=O)O)c2ccc(OC)c(OC)c2)cc1OC (stereo unspecified) | x | n | x | x | x | n
CC(NC(=O)c1ccc(S(=O)(=O)Nc2ccccc2Cl)cc1)c1ccncc1 (stereo unspecified) | n | n | n | x | n | n
CCOC(=O)c1c(-c2ccccc2)oc2ccc(OCC(=O)NNC(=O)CCCC(=O)O)cc12 | x | 157.2 | n | n | n | n
Cc1cc(C)cc(C(O)c2ncc(-c3ccccc3C(F)(F)F)[nH]2)c1 (stereo unspecified) | x | n | x | x | x | n
COc1cc(C(=O)Nc2cc3c(cc2N2CCCCC2)n(C)c(=O)n3C)cc(OC)c1OC | n | n | n | n | n | n
Cn1c(/C=C/c2ccc(Br)cc2)c([N+](=O)[O-])c(=O)n(C)c1=O | n | n | x | n | n | n
COc1ccc(/C=C/C(=O)NC(=S)Nc2ccc(C(=O)O)cc2)cc1 | n | n | n | n | n | 50
COc1cc(/C=N/NC(=O)c2nnn(-c3nonc3N)c2-c2cccs2)ccc1O | n | n | n | n | n | 47
COc1ccc(NC(=O)NNC(=O)C(C)Oc2ccc3ccccc3c2)cc1 (stereo unspecified) | x | n | n | n | n | n
CC(C)(C)OC(=O)[C@H](Cc1ccccc1)NC(=O)c1ncn2c1c(=O)[nH]c1ccc(Br)cc12 | x | n | x | x | x | n
N#C/C(C(=O)N1CCCCC1)=C1\Nc2ccccc2S1 | n | n | n | n | n | 54
c1ccc(Cn2ccnc2C2OCCO2)cc1 | x | n | x | x | x | n
CCC1CCc2c(sc3ncnc(N4CCOCC4)c23)C1 (stereo unspecified) | n | 120 | n | n | n | n
Nc1nc(-c2ccc(Cl)cc2)c(S(=O)(=O)c2ccccc2)s1 | n | n | n | n | n | n
Nc1ncc(-c2ccc([N+](=O)[O-])cc2)cn1 | n | n | u | n | n | 54.3
O=C(Nc1ccc([N+](=O)[O-])cc1)N1CCCCC1 | n | n | n | n | n | 45.2
Cc1cc(=O)oc2cc(OCCSCCN3CCCCC3)ccc12 | n | n | n | n | n | 36
CN(C)c1ccc(C(=O)C(O)c2ccccc2Cl)cc1 (stereo unspecified) | x | n | x | x | x | 46
C#CCN1C(=O)C(O)(CC(=O)/C=C/C=C/c2ccccc2)c2ccccc21 (stereo unspecified) | n | n | n | n | n | n
c1cncc(-c2ccnc3ncnn23)c1 | n | n | n | n | n | n
SMILES | Rv3671c protease | FBA Mtb inh | Mtb betalactam | RecA intein inh | Mtb UGM inh | GDH-TPI counter
Cc1ccc(-c2cc(C(=O)N3CCCC3)c3ccccc3n2)s1 | n | + | n | n | n | n
CCCOc1ccc(/C=C/c2c([N+](=O)[O-])c(=O)n(C)c(=O)n2C)cc1 | n | n | n | n | n | 39
O=C(N/N=C/c1ccc([N+](=O)[O-])cc1)c1ccc2nc[nH]c2c1 | n | n | n | n | n | 37.4
O=C(O)c1ccc(-n2cccc2/C=N\NC(=O)c2cc3cc(Br)ccc3o2)cc1 | n | n | n | n | n | 36
O=C(CCCCC(=O)NNC(=O)COc1ccccc1)NNC(=O)COc1ccccc1 | n | n | n | n | n | n
NC(=S)N=Nc1c(O)cc(O)c2[nH]c(=O)ccc12 | x | n | x | x | x | 37.2
O=c1[nH]c(NCCO)nc2c1C1(CCCC1)Cc1ccccc1-2 | n | 112 | n | n | n | n
Cc1nc2ccccc2c(=O)n1-c1cccc([N+](=O)[O-])c1 | n | n | n | n | n | n
OCCC1CN(CC2CC2)CCN1Cc1ccc(F)c(F)c1 (stereo unspecified) | n | n | n | n | n | n
CCN(CC)c1ccc(/C=N\NC(N)=O)cc1 | n | n | n | n | n | 48
Cc1ccc(S(=O)(=O)N2CCC(C(=O)NC3CC(C)(C)NC(C)(C)C3)CC2)cc1 | n | n | n | n | n | n
COc1cccc(N2CCN(C(=O)c3cc4c(s3)CCCCC4)CC2)c1 | n | n | n | x | n | n
CC(C)(C)S(=O)(=O)N1C[C@@H]2CC/C=C\C/C=C\2[C@H]1CCO | x | n | x | x | x | n
Cc1cc2cc(C)c(NCCNC(=O)c3ccccc3Cl)nc2cc1C | n | n | n | n | n | n
CCc1ccc(NC(=O)C(C)Sc2nnc(CN3CCCC3)o2)cc1 (stereo unspecified) | n | n | n | x | n | n
Cc1ccc(-c2cc(C(=O)n3cnc4ccccc43)c3ccccc3n2)cc1C | n | 50 | n | n | n | n
O=C(NC(c1ccc2c(c1)OCO2)c1ccccn1)C1CCN(CCOc2ccccc2)CC1 (stereo unspecified) | x | n | x | x | x | n
CCn1cc(C(=O)N[C@H](C(=O)NCCO)C(C)C)c(=O)c2cc3c(cc21)OCO3 | n | n | n | n | n | n
c1cncc(-c2nnc(-c3ccco3)o2)c1 | n | 114 | n | n | n | n
Cc1ccc(-c2cc(C(=O)N3CC(C)OC(C)C3)c3ccccc3n2)o1 (stereo unspecified) | n | 146 | n | n | n | n
N#Cc1nc(-c2cccc3ccccc23)oc1NCC1CCCO1 (stereo unspecified) | n | + | n | n | n | n
Cc1cccc2sc(NC(=O)c3ccc(NS(=O)(=O)c4cccs4)cc3)nc12 | n | n | n | n | n | 32
COc1ccc(-c2cc(C(F)(F)F)nc(SCC(N)=O)n2)cc1 | n | 114 | n | n | n | n
CC(OC(=O)Cc1ccc(Cl)cc1)C(=O)NC1CCCCC1C (stereo unspecified) | x | n | x | x | x | n
CC(C)CN1CCC(=O)N(CCN=[N+]=[N-])CC1 | n | n | n | n | n | n
NC(=O)c1ccccc1N=Cc1cccnc1 | n | n | n | n | n | n
COC(=O)C1=Cc2cc(OC)cc([N+](=O)[O-])c2OC1N1CCOCC1 (stereo unspecified) | n | n | n | n | n | n
N#Cc1c(NCCN)nc(NCc2ccccc2)c2c1CCN(Cc1ccccc1)C2 | x | n | x | x | x | n
CC[C@@H](CO)NC(=O)[C@@H]1C=C2c3cccc4[nH]cc(c34)C[C@H]2N(C)C1 | x | 128 | x | x | x | n
O=C(N/N=C/c1ccc2c(c1)OCO2)C1COc2ccccc2O1 (stereo unspecified) | n | n | n | n | n | n

Source: PubChem BioAssay
